These results are taken from the antibiotic and cytotoxicity screens of Wong et al. (2023).

Molecules are shown by their SMILES. The whole screen tested about 39,000 compounds, of which about 3,300 (8.5%) were called active. Only a selection was taken, and actives are over-represented in it overall.

For the experiment, the system named is HepG2. Briefly: cytotoxicity call (relative viability < 0.9). The conditions noted are these: 10 µM.
For `COc1ccc(S(=O)(=O)Nc2cccc3c2O[C@H](CN(C)CC2CC2)[C@@H](C)CN([C@H](C)CO)C3=O)cc1`, the cytotoxicity call is “inactive”. Next, `C[C@@H]1CCCCO[C@@H](CN(C)Cc2ccc(Cl)c(Cl)c2)[C@@H](C)CN([C@H](C)CO)C(=O)c2cc(NS(=O)(=O)c3ccc(F)cc3)ccc2O1`: “active”. For the compound `O=C(C[C@@H]1CC[C@H]2[C@@H](COC[C@@H](O)CN2C(=O)c2ccncc2)O1)NC1CCC1`, the cytotoxicity call is “inactive”. Next, `Cc1ccc(-c2ccc3c(c2)O[C@H](CN(C)C(=O)Nc2ccc(C(F)(F)F)cc2)[C@H](C)CN([C@@H](C)CO)S3(=O)=O)cc1`: “inactive”; `CN1CCC[C@H](C(=O)O)C1`: “inactive”; `C[C@H]1CN([C@@H](C)CO)S(=O)(=O)c2ccc(C3=CCCC3)cc2O[C@@H]1CN(C)C(=O)Cc1ccncc1`: “inactive”.

On to `C[C@@H]1CCCCO[C@H](CN(C)C(=O)c2ccccc2)[C@H](C)CN([C@@H](C)CO)C(=O)c2cc(NS(=O)(=O)c3ccc(F)cc3)ccc2O1`, for which the cytotoxicity call was “inactive”. On to `COc1ccc2c3c([nH]c2c1)[C@H](CO)N(Cc1ccccc1)C[C@]13CCN(CC1)C(=O)Nc1cccc(c1)F`, for which the cytotoxicity call is “inactive”. The entry for `C[C@@H]1CN([C@@H](C)CO)C(=O)c2cccc(NC(=O)CCCCCC(=O)Nc3ccccc3N)c2O[C@@H]1CN(C)CC1CCCCC1` is “active”; for `C[C@@H]1CCCCO[C@@H](CN(C)C(=O)Cc2ccccc2)[C@@H](C)CN([C@@H](C)CO)C(=O)c2cc(NS(=O)(=O)c3ccc(Cl)cc3)ccc2O1` it is “inactive”; for `C[C@H](CO)N1C[C@H](C)[C@H](CN(C)C(=O)NC2CCCCC2)OCCCC[C@H](C)Oc2ccc(NC(=O)Nc3ccccc3)cc2C1=O` it is “inactive”. Next, `CCOc1nc2cccc(C(=O)O[C@@H](C)OC(=O)OC3CCCCC3)c2n1Cc1ccc(-c2ccccc2-c2nn[nH]n2)cc1`: “inactive”. The entry for `C[C@@H]1CN([C@H](C)CO)C(=O)c2cc(NC(=O)C3CCCCC3)ccc2O[C@@H]1CN(C)Cc1ccc(Oc2ccccc2)cc1` is “active”; for `C[C@@H]1CN([C@@H](C)CO)C(=O)c2cccc(NC(=O)c3cnccn3)c2O[C@@H]1CN(C)Cc1ccncc1` it is “inactive”.

In the case of `O=C(N[C@@H]1CC(=O)N(C2CC2)C1)C1CCC1`, the cytotoxicity call is “inactive”. Next, `C[C@@H]1CN([C@@H](C)CO)C(=O)c2cc(NC(=O)Cc3ccccc3)ccc2O[C@@H](C)CCCCO[C@@H]1CN(C)CC1CCCCC1`: “inactive”; `COc1cc(N2CCC(N)CC2)ccc1Nc1ncc(Cl)c(-c2c[nH]c3ccccc23)n1`: “active”. As for `C[C@@H]1CN([C@@H](C)CO)C(=O)Cc2cc(NC(=O)Cc3ccccc3)ccc2O[C@H]1CN(C)C(=O)Nc1cccc2ccccc12`, the cytotoxicity call is “inactive”. Turning to `C[C@@H]1CN([C@H](C)CO)C(=O)Cc2cc(NC(=O)c3ccncc3)ccc2O[C@H]1CN(C)Cc1ccc(-c2ccccc2)cc1`, the cytotoxicity call is “inactive”. The entry for `Cc1cc(C(=O)Nc2cccc3c2O[C@@H](CN(C)Cc2ccncc2)[C@H](C)CN([C@H](C)CO)C3=O)n(C)n1` is “inactive”; for `COc1cccc2c1C(=O)c1c(O)c3c(c(O)c1C2=O)CC(O)(C(C)=O)CC3OC1CC(N)C(O)C(C)O1.Cl` (configuration not stated) it is “active”; for `C[C@H]1CN([C@@H](C)CO)C(=O)c2cc(NC(=O)CCCN(C)C)ccc2O[C@@H]1CN(C)Cc1ccc(Oc2ccccc2)cc1` it is “active”. The entry for `Cc1ccc(S(=O)(=O)Nc2ccc3c(c2)CC(=O)N([C@H](C)CO)C[C@@H](C)[C@@H](CN(C)Cc2ccc(-c4ccccc4)cc2)O3)cc1` is “active”.

As for `C[C@H]1CC/C=C\[C@H]2O[C@@]34C=CCN(Cn5nnc6ccccc65)C(=O)[C@H]3N(CCCO)C(=O)[C@@H]4[C@@H]2C(=O)O1`, the cytotoxicity call is “inactive”. Next, `C[C@@H]1CN([C@@H](C)CO)C(=O)c2cc(NC(=O)CCC(F)(F)F)ccc2O[C@@H](C)CCCCO[C@H]1CN(C)Cc1ccncc1`: “inactive”; `C[C@@H]1CN([C@H](C)CO)C(=O)c2cc(NC(=O)c3ccncc3)ccc2O[C@H]1CN(C)Cc1ccc(-c2ccccc2)cc1`: “active”. As for `CC(C)(C)NCC(O)c1cc(O)cc(O)c1.O=S(=O)(O)O` (configuration not stated), the cytotoxicity call was “inactive”.

Turning to `C[C@H](CO)N1C[C@H](C)[C@@H](CN(C)S(=O)(=O)c2cccs2)Oc2ccc(NS(=O)(=O)c3cccs3)cc2C1=O`, the cytotoxicity call was “inactive”. Next, `COc1ccc(S(=O)(=O)Nc2ccc3c(c2)CC(=O)N([C@@H](C)CO)C[C@H](C)[C@@H](CN(C)Cc2ccc(Oc4ccccc4)cc2)O3)cc1`: “active”; `Cc1cncc2cccc(S(=O)(=O)N[C@H]3CN[C@H](COC(=O)NCCOCCOCCN)C3)c12`: “inactive”; `COc1ccc(S(=O)(=O)N(C)C[C@H]2OCCCC[C@H](C)Oc3ccc(NS(=O)(=O)c4ccc(Cl)cc4)cc3C(=O)N([C@H](C)CO)C[C@@H]2C)cc1`: “active”. Next, `C[C@H](CO)N1C[C@H](C)[C@H](CN(C)S(=O)(=O)c2ccc(F)cc2)Oc2ccc(NC(=O)CCCN(C)C)cc2C1=O`: “inactive”; `CCS(=O)(=O)N1CC[C@]2(CC1)CN([C@@H](CO)c1c2c2ccc(cc2n1C)OC)S(=O)(=O)c1ccccc1`: “inactive”; `O=C(C[C@@H]1C=C[C@@H](NC(=O)c2ccncc2)[C@@H](CO)O1)NCc1ccncn1`: “inactive”.

Turning to `C[C@@H]1CCCCO[C@@H](CN(C)Cc2ccc3c(c2)OCO3)[C@@H](C)CN([C@@H](C)CO)C(=O)c2cc(NS(=O)(=O)c3cccs3)ccc2O1`, the cytotoxicity call is “inactive”.

For the compound `O=C(C[C@@H]1CC[C@@H]2[C@H](COC[C@@H](O)CN2S(=O)(=O)c2ccccc2)O1)NCCN1CCCC1`, the cytotoxicity call is “inactive”.

Turning to `CCS(=O)(=O)Nc1ccc2c(c1)C(=O)N(C)C[C@H](OC)[C@@H](C)CN(Cc1ccccn1)[C@H](C)CO2`, the cytotoxicity call was “inactive”.

`C[C@@H]1CN([C@@H](C)CO)C(=O)Cc2cc(NC(=O)Nc3cccc4ccccc34)ccc2O[C@H]1CN(C)C(=O)Nc1ccccc1`: the cytotoxicity call is “inactive”. The entry for `NC(=O)COc1ccccc1` is “inactive”. Turning to `COc1ccc(NC(=O)Nc2cccc3c2O[C@@H](CN(C)Cc2ccc(C(=O)Nc4ccccc4N)cc2)[C@@H](C)CN([C@H](C)CO)C3=O)cc1`, the cytotoxicity call was “inactive”. The entry for `COc1ccc(CN(C)C[C@@H]2Oc3ccc(NC(=O)Cn4cnnn4)cc3CC(=O)N([C@H](C)CO)C[C@H]2C)cc1` is “inactive”; for `C[C@@H]1CN([C@H](C)CO)C(=O)Cc2cc(NS(=O)(=O)c3ccc(Cl)cc3)ccc2O[C@@H]1CN(C)Cc1ccc(-c2ccccc2)cc1` it is “active”; for `Cc1noc(C)c1S(=O)(=O)Nc1ccc2c(c1)C(=O)N([C@@H](C)CO)C[C@H](C)[C@@H](CN(C)Cc1ccc(Cl)c(Cl)c1)OCCCC[C@H](C)O2` it is “inactive”. The entry for `COc1ccc2c3c([nH]c2c1)[C@@H](CO)N(Cc1ccc(cc1)Cl)C[C@]13CN(CCc2ccccc2)C1` is “active”; for `CO[C@@H]1CN(C)C(=O)c2cc(NS(C)(=O)=O)ccc2OC[C@@H](C)N(C(=O)c2ccc3c(c2)OCO3)C[C@@H]1C` it is “inactive”; for `CCCNC(=O)N(C)C[C@H]1Oc2cc(C#Cc3ccccn3)ccc2S(=O)(=O)N([C@H](C)CO)C[C@@H]1C` it is “inactive”. `C[C@@H]1CN([C@@H](C)CO)C(=O)Cc2cc(NS(=O)(=O)c3ccc(F)cc3)ccc2O[C@H]1CN(C)Cc1ccc(-c2ccccc2)cc1`: the cytotoxicity call was “inactive”. On to `C[C@H](CO)N1C[C@H](C)[C@H](CN(C)S(=O)(=O)c2ccc(F)cc2)Oc2ncc(Br)cc2C1=O`, for which the cytotoxicity call is “inactive”.

Consider `C[C@@H]1CN([C@H](C)CO)C(=O)Cc2cc(NC(=O)CCC(F)(F)F)ccc2O[C@@H]1CN(C)Cc1ccc(C(=O)Nc2ccccc2N)cc1`, for which the cytotoxicity call was “inactive”. On to `C[C@@H]1CN([C@@H](C)CO)C(=O)c2cc(NC(=O)Nc3ccc(C(F)(F)F)cc3)ccc2O[C@@H]1CN(C)S(=O)(=O)c1ccc(F)cc1`, for which the cytotoxicity call was “active”. Next, `C[C@@H]1CN([C@@H](C)CO)S(=O)(=O)c2ccc(C#Cc3ccccc3)cc2O[C@@H]1CN(C)C(=O)c1ccccn1`: “inactive”; `C[C@@H]1CCCCO[C@@H](CN(C)C(=O)Nc2cccc3ccccc23)[C@H](C)CN([C@@H](C)CO)C(=O)c2cc(NS(=O)(=O)c3ccc(Cl)cc3)ccc2O1`: “inactive”. The entry for `C[C@H]1CN([C@@H](C)CO)C(=O)Cc2cc(NC(=O)c3ccncc3)ccc2O[C@@H]1CN(C)Cc1ccncc1` is “inactive”; for `Cc1noc(C)c1NC(=O)Nc1ccc2c(c1)CC(=O)N([C@H](C)CO)C[C@@H](C)[C@@H](CN(C)Cc1ccc(Oc3ccccc3)cc1)O2` it is “inactive”; for `C/C=C/c1ccc2c(c1)O[C@@H](CN(C)C(=O)c1ccc3c(c1)OCO3)[C@H](C)CN([C@H](C)CO)S2(=O)=O` it is “inactive”. For `Cc1ccc(F)c(S(=O)(=O)N2[C@@H]3CC[C@@H](C3)[C@H]2c2nc3cccc(OCc4ccc(F)cc4)c3[nH]2)c1`, the cytotoxicity call is “active”. Next, `C[C@@H]1CN([C@@H](C)CO)C(=O)Cc2cc(NC(=O)Cc3ccccc3)ccc2O[C@@H]1CN(C)Cc1ccc(-c2ccccc2)cc1`: “active”; `O=C(NC1(C(F)(F)F)Oc2cc(Cl)c(Cl)cc2O1)C1=C(N2CCOCC2)/C(=C/c2ccccc2)CC1`: “active”. The entry for `CC(C)N1C[C@H](CN(C)Cc2ccc(Oc3ccccc3)cc2)Oc2c(NC(=O)c3ccncc3)cccc2C1=O` is “inactive”; for `C[C@@H]1CN([C@H](C)CO)C(=O)c2cc(NC(=O)Cc3ccccc3)ccc2O[C@@H](C)CCCCO[C@@H]1CN(C)C(=O)Nc1cccc2ccccc12` it is “inactive”; for `C[C@@H](Oc1ccccc1)c1ccn[nH]1` it is “inactive”.

Turning to `C=CCN(Cc1ccccc1)C(=O)[C@@H]1N(CCOCCO)C(=O)[C@@H]2[C@H](C(=O)O)[C@@H]3C=C[C@@]21O3`, the cytotoxicity call was “inactive”.

As to `COc1cccc(NC(=O)C[C@H]2CC[C@H]3[C@@H](COc4ccc(NC(=O)C5CCOCC5)cc4C(=O)N3C)O2)c1`, the cytotoxicity call is “inactive”. Next, `C[C@@H]1CN([C@@H](C)CO)C(=O)c2cccc(NC(=O)c3ccc(-c4nccs4)cc3)c2O[C@@H]1CN(C)Cc1ccc(Oc2ccccc2)cc1`: “inactive”; `C[C@@H]1CCCCO[C@H](CN(C)C(=O)Nc2cccc3ccccc23)[C@@H](C)CN([C@H](C)CO)C(=O)c2cc(NC(=O)NC3CCCCC3)ccc2O1`: “inactive”. Consider `COc1ccc2c3c(n(c2c1)C)[C@H](CO)N(C[C@]13CN(Cc2ccncc2)C1)C(=O)CN1CCOCC1`, for which the cytotoxicity call is “inactive”. Next, `C[C@@H]1CN([C@H](C)CO)C(=O)c2cc(NC(=O)Nc3cccc4ccccc34)ccc2O[C@@H](C)CCCCO[C@H]1CN(C)Cc1ccccc1`: “active”.
